# Source: the supplement of paper PMC8728848
# The full list was thinned out, with the strongest signals kept by preference.
# Tests used:
# Test in all cases: glycan array binding signal (z-score within array); higher = stronger binding
# Settings in all cases: glycan notation: IUPAC condensed, linker removed
# [1] = target: Fuc(a1-2)Gal(b1-3)GlcNAc6S
# Method in brief: (§1)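 Glycan array binding is given as a within-array Z-score, which can be read as non-binding when negative. The arrays, 3228 of them, came from the Consortium for Functional Glycomics database and were retained only where the protein sequence was available. Z-scores were averaged across arrays of the same protein sequence at different concentrations or buffers and across linkers.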
# [2] = target: Fuc(a1-2)Gal(b1-3)[Fuc(a1-4)]GlcNAc(b1-2)Man(a1-3)[Fuc(a1-2)Gal(b1-3)[Fuc(a1-4)]GlcNAc(b1-2)Man(a1-6)]Man(b1-4)GlcNAc(b1-4)[Fuc(a1-6)]GlcNAc(b1-4)[Fuc(a1-6)]GlcNAc
# Method in brief: as §1
# Fuc(a1-2)Gal(b1-4)Glc = target: Fuc(a1-2)Gal(b1-4)Glc
# Method in brief: as §1
# Fuc(a1-2)Gal(b1-4)GlcNAc = target: Fuc(a1-2)Gal(b1-4)GlcNAc
# Method in brief: as §1
# [3] = target: Fuc(a1-2)Gal(b1-4)[Fuc(a1-3)]GlcNAc
# Method in brief: as §1
# [4] = target: Fuc(a1-2)Gal6S(b1-4)GlcNAc
# Method in brief: as §1
# [5] = target: Fuc(a1-2)[Gal(a1-3)]Gal(b1-3)GlcNAc
# Method in brief: as §1
# [6] = target: Fuc(a1-2)[Gal(a1-3)]Gal(b1-4)[Fuc(a1-3)]GlcNAc
# Method in brief: as §1
# [7] = target: Fuc(a1-2)[GalNAc(a1-3)]Gal(b1-3)GlcNAc
# Method in brief: as §1
# [8] = target: Fuc(a1-2)[GalNAc(a1-3)]Gal(b1-3)GlcNAc(b1-2)Man(a1-3)[Fuc(a1-2)[GalNAc(a1-3)]Gal(b1-3)GlcNAc(b1-2)Man(a1-6)]Man(b1-4)GlcNAc(b1-4)GlcNAc
# Method in brief: as §1
# [9] = target: Fuc(a1-2)[GalNAc(a1-3)]Gal(b1-4)Glc
# Method in brief: as §1
# [10] = target: Fuc(a1-2)[GalNAc(a1-3)]Gal(b1-4)GlcNAc
# Method in brief: as §1
# [11] = target: Fuc(a1-2)[GalNAc(a1-3)]Gal(b1-4)GlcNAc(b1-2)Man
# Method in brief: as §1
# [12] = target: Fuc(a1-2)[GalNAc(a1-3)]Gal(b1-4)GlcNAc(b1-2)Man(a1-3)[Fuc(a1-2)[GalNAc(a1-3)]Gal(b1-4)GlcNAc(b1-2)Man(a1-6)]Man(b1-4)GlcNAc(b1-4)GlcNAc
# Method in brief: as §1
# [13] = target: Fuc(a1-2)[GalNAc(a1-3)]Gal(b1-4)GlcNAc(b1-3)Gal(b1-4)GlcNAc
# Method in brief: as §1
# [14] = target: Fuc(a1-2)[GalNAc(a1-3)]Gal(b1-4)GlcNAc(b1-3)Gal(b1-4)GlcNAc(b1-3)Gal(b1-4)GlcNAc
# Method in brief: as §1
# [15] = target: Fuc(a1-3)[Gal(b1-4)]GlcNAc(b1-6)GalNAc
# Method in brief: as §1
# [16] = target: Gal(a1-3)Gal(b1-4)[Fuc(a1-3)]GlcNAc
# Method in brief: as §1
# [17] = target: Gal(b1-3)GalNAc(a1-3)[Fuc(a1-2)]Gal(b1-4)Glc
# Method in brief: as §1
# [18] = target: Gal(b1-3)GalNAc(a1-3)[Fuc(a1-2)]Gal(b1-4)GlcNAc
# Method in brief: as §1
# Gal(b1-3)GlcNAc = target: Gal(b1-3)GlcNAc
# Method in brief: as §1
# [19] = target: Gal(b1-3)GlcNAc(b1-2)Man(a1-3)[Gal(b1-3)GlcNAc(b1-2)Man(a1-6)]Man(b1-4)GlcNAc(b1-4)GlcNAc
# Method in brief: as §1
# [20] = target: Gal(b1-3)[GlcNAc(b1-6)]GalNAc
# Method in brief: as §1
# [21] = target: Gal(b1-3)[Neu5Ac(a2-6)]GlcNAc(b1-6)Gal(b1-4)Glc
# Method in brief: as §1
# [22] = target: Gal(b1-4)GalNAc(a1-3)[Fuc(a1-2)]Gal(b1-4)GlcNAc
# Method in brief: as §1
# Gal(b1-4)GlcNAc(b1-2)Man = target: Gal(b1-4)GlcNAc(b1-2)Man
# Method in brief: as §1
# [23] = target: Gal(b1-4)GlcNAc(b1-3)Gal(b1-4)GlcNAc(b1-3)Gal(b1-4)GlcNAc
# Method in brief: as §1
# [24] = target: Gal(b1-4)GlcNAc(b1-3)Gal(b1-4)GlcNAc(b1-3)Gal(b1-4)GlcNAc(b1-3)Gal(b1-4)GlcNAc(b1-2)[Gal(b1-4)GlcNAc(b1-3)Gal(b1-4)GlcNAc(b1-3)Gal(b1-4)GlcNAc(b1-3)Gal(b1-4)GlcNAc(b1-6)]Man(a1-6)[Gal(b1-4)GlcNAc(b1-3)Gal(b1-4)GlcNAc(b1-3)Gal(b1-4)GlcNAc(b1-3)Gal(b1-4)GlcNAc(b1-2)Man(a1-3)]Man(b1-4)GlcNAc(b1-4)[Fuc(a1-6)]GlcNAc
# Method in brief: as §1
# [25] = target: Gal3S(b1-4)[Fuc(a1-3)]Glc6S
# Method in brief: as §1
# GalNAc(b1-3)GlcNAc = target: GalNAc(b1-3)GlcNAc
# Method in brief: as §1
binder,measurement,setting,value
"Gal 4 (Mus musculus), P56470 (protein) MAYVPAPGYQPTYNPTLPYYQPIPGGLNVGMSVYIQGVASEHMKRFFVNFVVGQDPGSDVAFHFNPRFDGWDKVVFNTLQGGKWGSEERKRSMPFKKGAAFELVFIVLAEHYKVVVNGNPFYEYGHRLPLQMVTHLQVDGDLQLQSINFIGGQPLRPQGPPMMPPYPGPGHCHQQLNSLPTMEGPPTFNPPVPYFGRLQGGLTARRTIIIKGYVPPTGKSFAINFKVGSSGDIALHINPRMGNGTVVRNSLLNGSWGSEEKKITHNPFGPGQFFDLSIRCGLDRFKVYANGQHLFDFAHRLSAFQRVDTLEIQGDVTLSYVQI",glycan array binding signal (z-score),[1],4.25
same,glycan array binding signal (z-score),[2],-0.312
same,glycan array binding signal (z-score),Fuc(a1-2)Gal(b1-4)Glc,-0.196
same,glycan array binding signal (z-score),Fuc(a1-2)Gal(b1-4)GlcNAc,-0.232
same,glycan array binding signal (z-score),[3],-0.234
same,glycan array binding signal (z-score),[4],-0.199
same,glycan array binding signal (z-score),[5],2.26
same,glycan array binding signal (z-score),[6],-0.266
same,glycan array binding signal (z-score),[7],4.51
same,glycan array binding signal (z-score),[8],6.91
same,glycan array binding signal (z-score),[9],5.4
same,glycan array binding signal (z-score),[10],3.27
same,glycan array binding signal (z-score),[11],4.19
same,glycan array binding signal (z-score),[12],3.77
same,glycan array binding signal (z-score),[13],4.64
same,glycan array binding signal (z-score),[14],4.02
same,glycan array binding signal (z-score),[15],-0.301
same,glycan array binding signal (z-score),[16],-0.234
same,glycan array binding signal (z-score),[17],4.95
same,glycan array binding signal (z-score),[18],3.84
same,glycan array binding signal (z-score),Gal(b1-3)GlcNAc,-0.228
same,glycan array binding signal (z-score),[19],-0.181
same,glycan array binding signal (z-score),[20],-0.234
same,glycan array binding signal (z-score),[21],-0.176
same,glycan array binding signal (z-score),[22],4.23
same,glycan array binding signal (z-score),Gal(b1-4)GlcNAc(b1-2)Man,-0.289
same,glycan array binding signal (z-score),[23],-0.171
same,glycan array binding signal (z-score),[24],-0.148
same,glycan array binding signal (z-score),[25],-0.18
same,glycan array binding signal (z-score),GalNAc(b1-3)GlcNAc,-0.272
